From PubChem BioAssay
The source made the active and inactive calls.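 The calls were made as follows, unless noted: active = visually confirmed hit in the image check and inhibition above 20%; inconclusive = visually confirmed hit but inhibition not above 20%; inactive = no visual hit in the image check.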

Columns and labels:
[1] = inhibitors of TNFa-induced NFkB p65 translocation, primary screen, imaging, HUVEC, MLSMR starter and 10KST1 sets (AID 438;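 active = inhibition above 20% together with a positive visual image hit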;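 also: compound added about 3h40 before a 20 min TNFalpha stimulation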;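 as to inhibition: signal is the nuclear over cytoplasmic p65 intensity ratio per well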); conditions: HUVEC TNFa-induced p65 nuclear translocation; cell count: measured here: nuclei count (cytotoxicity indicator), at 2.08 µM; inhibition: at 2 µM, stronger effect = higher value, 0% TNFa-plus-vehicle, 100% no-TNFa wells
[2] = reduction of polyQ htt aggregates in cells – imaging, exon1htt(103Q)mCFP cells, high-content imaging, primary screen (AID 483;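 active = visual image review flags a hit and inhibition of aggregation exceeds 20%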;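 also: compound exposure lasted 3 days before fixation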;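 as to nuclei count: percent of the per-plate median nuclei count of sample wells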); conditions: exon1htt(103Q)mCFP cell line, aggregate imaging, at 2 µM; inhibition of aggregation: stronger effect = higher value; nuclei count: measured here: cell count, toxicity
[3] = endothelial E-selectin expression blockers – imaging, HUVEC, immunofluorescence, MLSMR starter and 10KST1 sets, primary screen (AID 487); conditions: HUVEC TNFalpha-induced E-selectin immunofluorescence imaging, at 2 µM; inhibition: stronger effect = higher value; nuclei count: measured here: cell number, toxicity;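 as to inhibition: signal is fraction of cell area covered by stained E-selectin grains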;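 as to nuclei count: 100% = median nuclei count of all wells on the same plate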
[4] = target: Voltage-gated potassium channel subunit beta-2 (Rattus norvegicus) (UniProt P62483); assay: inhibitors of rat Kvbeta2 reductase activity – biochemical, NADPH fluorescence, primary screen (AID 622;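 active = fluorescence slope higher than the sample average by over 3 SD, cut at about -0.22 in these data, passing the limit was not always enough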;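 also: slope of raw intensity against log time taken from 70 to 1610 s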); conditions: recombinant KvBeta, 4-cyanobenzaldehyde reduction, at 10 µM, stronger effect = higher value
Chain of Voltage-gated potassium channel subunit beta-2 (Rattus norvegicus) (P62483 whole entry, looked up): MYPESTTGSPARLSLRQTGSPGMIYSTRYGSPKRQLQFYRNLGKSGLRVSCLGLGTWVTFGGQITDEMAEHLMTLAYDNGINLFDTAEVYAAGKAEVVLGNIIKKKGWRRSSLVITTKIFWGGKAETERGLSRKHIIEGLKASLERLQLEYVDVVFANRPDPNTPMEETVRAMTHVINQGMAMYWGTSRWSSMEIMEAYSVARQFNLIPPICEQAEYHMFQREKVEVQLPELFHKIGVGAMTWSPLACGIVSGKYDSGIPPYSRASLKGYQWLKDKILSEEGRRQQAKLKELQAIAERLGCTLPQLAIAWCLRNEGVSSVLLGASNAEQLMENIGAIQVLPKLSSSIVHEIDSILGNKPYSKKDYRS

[5] = target: Voltage-gated potassium channel subunit beta-2 (Rattus norvegicus) (UniProt P62483); assay: enhancers of rat Kvbeta2 NADPH turnover – biochemical, NADPH fluorescence, primary screen (AID 623;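 active = NADPH fluorescence slope more negative than the mean of all samples by about 3 SD, 99.7% confidence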;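 also: fluorescence intensity change per second fitted from 20 to 320 s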); conditions: Recombinant KvBeta, NADPH fluorescence decrease slope, 10 min; at 10 µM; stronger effect = lower value
[6] = target: Alpha-2C adrenergic receptor (Homo sapiens) (UniProt P18825); assay: compounds altering alpha2C-coupled GIRK flux – cell-based, HEK293 alpha2C/GIRK1/2, thallium flux, primary screen (AID 624;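 active = fluorescence slope after compound addition differing from the mean of all screened samples at 99.7% confidence, in either direction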;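 also: slope of fluorescence ratio to pre-addition baseline per second over 15 to 24 s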); conditions: thallium flux BTC fluorescence, at 10 µM, actives lie on both sides
Chain of Alpha-2C adrenergic receptor (Homo sapiens) (P18825 whole entry, looked up): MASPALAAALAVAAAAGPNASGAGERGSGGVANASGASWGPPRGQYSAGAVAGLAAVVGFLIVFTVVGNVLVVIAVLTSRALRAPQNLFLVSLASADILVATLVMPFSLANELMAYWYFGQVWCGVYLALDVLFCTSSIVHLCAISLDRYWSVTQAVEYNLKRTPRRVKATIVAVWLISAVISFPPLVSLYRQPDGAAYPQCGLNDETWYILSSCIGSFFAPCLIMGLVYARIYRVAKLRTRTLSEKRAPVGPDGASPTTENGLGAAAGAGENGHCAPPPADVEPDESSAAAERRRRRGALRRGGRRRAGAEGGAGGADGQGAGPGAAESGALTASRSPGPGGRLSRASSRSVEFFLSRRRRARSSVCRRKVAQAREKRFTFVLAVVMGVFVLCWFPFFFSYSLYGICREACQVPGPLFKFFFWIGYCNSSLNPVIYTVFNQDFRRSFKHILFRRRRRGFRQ

[7] = blockers of RIG-like receptor reporter activation – cell-based, Sendai virus stimulus, luciferase, 10K MLSCN set, TLR/RLR signaling modifier project, primary screen (AID 602276;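 active = inhibition at or above 50% at 10 µM; inactive = inhibition below 50%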;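 also: firefly luciferase from ISG56 promoter only with Renilla not read in this screen; 0% = Sendai virus plus DMSO and 100% = medium plus DMSO without virus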); conditions: HEK293 RL24 IRF3 luciferase reporter, at 10 µM, stronger effect = higher value
[8] = TLR3 IRF3 reporter activation blockers – cell-based, poly I:C stimulus, luciferase, 10K MLSCN set, primary screen (AID 602277;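 active = inhibition of the reporter signal at or above 50%; inactive = inhibition below 50%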); conditions: HEK293-TLR3 RL24 IRF3 luciferase reporter, at 10 µM, stronger effect = higher value

SMILES	cell count [1]	inhibition [1]	inhibition of aggregation [2]	nuclei count [2] [%]	inhibition [3]	nuclei count [3] [%]	fluorescence slope [4]	NADPH fluorescence slope [5]	slope [6]	inhibition [7]	inhibition [8]
O=c1c(-c2ccc(Br)cc2)coc2c(CN3CCOCC3)c(O)ccc12	557	-2.4% (inactive)	-1.6% (inactive)	102	-9.2% (inactive)	118	-0.0321 (active)	3.3e-05 (inactive)	0.00611 (inactive)	2.64% (inactive)	-17.1% (inactive)
Cc1ccc(-n2ncc3c(=O)n(CC(=O)NCc4ccco4)cnc32)cc1	473	-7% (inactive)	9.4% (inactive)	110	-72.1% (inactive)	108	-0.485 (inactive)	-0.000156 (inactive)	0.00543 (inactive)	21.7% (inactive)	20.3% (inactive)
O=S(=O)(c1cccs1)N1CCN(C/C=C/c2ccccc2)CC1	359	2.4% (inactive)	-19.8% (inactive)	108	62.2% (inactive)	94.8	-0.492 (inactive)	-4.5e-05 (inactive)	0.00442 (inactive)	10.2% (inactive)	9.74% (inactive)
CCCNS(=O)(=O)c1ccc(OCC(=O)NCc2ccco2)cc1	603	11.7% (inactive)	-6% (inactive)	110	-76.7% (inactive)	126	-0.478 (inactive)	8.5e-05 (inactive)	0.00584 (inactive)	-6.02% (inactive)	-17.4% (inactive)
O=C(CC(C(=O)N1CCc2ccccc21)n1ccnc1)NCc1cccnc1 (centres undefined)	655	-2.2% (inactive)	23.5% (inactive)	122	-67% (inactive)	119	-0.446 (inactive)	9.2e-07 (inactive)	0.00564 (inactive)	10.8% (inactive)	20.7% (inactive)
O=C(COc1ccc(=O)n(-c2ccccc2)n1)Nc1ccccc1	600	8% (inactive)	-6.4% (inactive)	114	23.8% (inactive)	119	-0.471 (inactive)	7.6e-06 (inactive)	0.00619 (inactive)	9.72% (inactive)	23.6% (inactive)
COc1cc(NC2c3ccccc3C(=O)N2c2ccc(C)cn2)cc(OC)c1OC (centres undefined)	619	5.5% (inactive)	11.3% (inactive)	85.2	-7.5% (inactive)	109	-0.593 (inactive)	1.6e-05 (inactive)	0.00732 (inactive)	-30.9% (inactive)	-44.7% (inactive)
CCOC(=O)Cn1c(CCC(=O)O)ccc1-c1ccc(F)cc1	584	-5% (inactive)	-12.4% (inactive)	98.2	-54.4% (inactive)	97.7	-0.548 (inactive)	-2.7e-05 (inactive)	0.00704 (inactive)	15.5% (inactive)	39.4% (inactive)
Cc1ccc(C)c(N2CCN(C(=O)c3cc4ccccn4n3)CC2)c1	584	-2.9% (inactive)	-16.9% (inactive)	103	-31.8% (inactive)	118	-0.615 (inactive)	-2.1e-05 (inactive)	0.00707 (inactive)	-3.21% (inactive)	21.6% (inactive)
O=C(CCCn1c(=O)c2sccc2n(Cc2cc(=O)n3ccccc3n2)c1=O)NCc1ccco1	729	-2.9% (inactive)	-3.9% (inactive)	106	-67.8% (inactive)	116	-0.575 (inactive)	3.3e-07 (inactive)	0.0069 (inactive)	-12.7% (inactive)	-8.56% (inactive)
COc1ccc(S(=O)(=O)Nc2ccc3c(c2)OCO3)cc1Cl	625	7% (inactive)	-18.4% (inactive)	101	-9.8% (inactive)	101	-0.392 (inactive)	-6.9e-05 (inactive)	0.00299 (inactive)	10.6% (inactive)	12.9% (inactive)
O=C(NCC(=O)N(c1cnc2ccccc2c1)C(C(=O)NC1CCCC1)c1ccncc1)c1ccco1 (centres undefined)	501	-7.1% (inactive)	-3.6% (inactive)	102	-6.5% (inactive)	107	-0.532 (inactive)	5.2e-05 (inactive)	0.00551 (inactive)	15.1% (inactive)	17.8% (inactive)
CCc1nnc(NC(=O)C2CCCN2S(=O)(=O)c2ccc(C)cc2)s1 (centres undefined)	445	-8.4% (inactive)	24.1% (inactive)	60.3	25.4% (inactive)	123	-0.41 (inactive)	1.6e-05 (inactive)	0.00581 (inactive)	2.82% (inactive)	15.9% (inactive)
COC(=O)c1ccccc1OCC(=O)NC1CCCCC1	400	2.8% (inactive)	-13.9% (inactive)	110	-140% (inactive)	112	-0.511 (inactive)	-1.1e-05 (inactive)	0.00395 (inactive)	-18.9% (inactive)	-61.5% (inactive)
